Reference: PubChem BioAssay
A number with no mark means an inactive call. Active and inactive are the calls of the source. Cut-off read from the data, not from the text of the source, unless noted: active = inhibition above about 30%; inactive = the rest.

How the values were obtained:
[1] = target: Nuclear receptor coactivator 3 (Homo sapiens) (UniProt Q9Y6Q9); experiment: SRC3 coactivator transcriptional activity inhibitors, confirmation, cell-based, luminescence, quadruplicate (AID 588792;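 active = mean inhibition over 43.08%, the solvent-only control mean plus 3 SD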;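 note: 0% = DMSO treated cells and 100% = gossypol at 36 µM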); conditions: HEK293 GAL4-SRC3 luciferase reporter, at 3.6 µM, active compounds read high
[2] = test system: transactivating tegument protein VP16 (Human herpesvirus 1), Gal4-VP16 luciferase reporter; experiment: VP16 transactivation inhibitors, counter-screen for SRC3 inhibitor project, cell-based, luminescence, high throughput (AID 588794); conditions: mammalian cells, VP16-driven luciferase reporter luminescence; at 3.6 µM; active compounds read high
[3] = target: Nuclear receptor coactivator 1 (Homo sapiens) (UniProt Q15788); experiment: SRC1 coactivator transcriptional activity inhibitors, confirmation, cell-based, luminescence, quadruplicate (AID 588820;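 active = mean inhibition above 46.68%, the untreated control wells mean plus 3 SD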;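 note: 0% = DMSO wells and 100% = gossypol 36 µM treated wells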); conditions: HEK293 GAL4-SRC1 luciferase reporter, at 3.6 µM, active compounds read high
[4] = VP16 transactivation inhibitors, counter-screen for SRC1 inhibitor project, cell-based, luminescence, high throughput (AID 588824; in the data active = inhibition above about 25%); conditions: cell-based VP16 transactivation luciferase luminescence; at 3.6 µM; active compounds read high

Chain of Nuclear receptor coactivator 3 (Homo sapiens) (Q9Y6Q9 whole entry, looked up, the tested form may be a part): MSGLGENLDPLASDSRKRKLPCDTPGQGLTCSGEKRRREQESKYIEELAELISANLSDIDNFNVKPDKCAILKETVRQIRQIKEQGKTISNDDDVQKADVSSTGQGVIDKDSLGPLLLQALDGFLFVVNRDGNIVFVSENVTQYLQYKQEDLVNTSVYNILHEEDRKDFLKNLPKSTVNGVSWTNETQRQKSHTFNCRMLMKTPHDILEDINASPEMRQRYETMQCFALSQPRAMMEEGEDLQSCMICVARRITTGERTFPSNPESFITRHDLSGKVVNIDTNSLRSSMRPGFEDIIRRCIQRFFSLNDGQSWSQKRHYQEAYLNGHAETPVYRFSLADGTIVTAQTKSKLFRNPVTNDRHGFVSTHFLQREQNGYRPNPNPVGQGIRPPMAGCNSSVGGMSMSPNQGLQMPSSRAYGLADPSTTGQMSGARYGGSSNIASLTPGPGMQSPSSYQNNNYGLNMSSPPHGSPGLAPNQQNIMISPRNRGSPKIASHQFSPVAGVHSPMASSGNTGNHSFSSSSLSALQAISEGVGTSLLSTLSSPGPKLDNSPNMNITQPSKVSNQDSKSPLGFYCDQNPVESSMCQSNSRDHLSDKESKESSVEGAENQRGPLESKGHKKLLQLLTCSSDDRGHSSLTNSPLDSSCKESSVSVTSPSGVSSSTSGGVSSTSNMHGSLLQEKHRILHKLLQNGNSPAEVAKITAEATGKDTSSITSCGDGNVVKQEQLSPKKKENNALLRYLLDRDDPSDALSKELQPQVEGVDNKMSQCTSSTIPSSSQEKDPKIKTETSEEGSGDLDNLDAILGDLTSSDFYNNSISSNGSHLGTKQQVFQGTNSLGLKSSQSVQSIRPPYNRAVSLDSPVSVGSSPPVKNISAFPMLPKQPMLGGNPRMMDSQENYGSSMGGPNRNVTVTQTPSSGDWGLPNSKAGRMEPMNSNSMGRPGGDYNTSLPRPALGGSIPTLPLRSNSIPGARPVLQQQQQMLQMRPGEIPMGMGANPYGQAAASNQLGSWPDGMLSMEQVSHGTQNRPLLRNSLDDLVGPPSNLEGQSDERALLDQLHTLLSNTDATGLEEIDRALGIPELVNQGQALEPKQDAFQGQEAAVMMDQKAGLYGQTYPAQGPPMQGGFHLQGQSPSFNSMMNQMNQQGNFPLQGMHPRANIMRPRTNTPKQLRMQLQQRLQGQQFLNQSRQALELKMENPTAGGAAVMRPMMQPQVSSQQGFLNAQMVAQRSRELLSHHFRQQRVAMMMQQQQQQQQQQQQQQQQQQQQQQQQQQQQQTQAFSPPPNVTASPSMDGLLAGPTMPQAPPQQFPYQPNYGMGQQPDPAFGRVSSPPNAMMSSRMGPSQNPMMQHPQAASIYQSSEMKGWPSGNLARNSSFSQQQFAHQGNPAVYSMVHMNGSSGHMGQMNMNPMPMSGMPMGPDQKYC
Chain of Nuclear receptor coactivator 1 (Homo sapiens) (Q15788 whole entry, looked up, the tested form may be a part): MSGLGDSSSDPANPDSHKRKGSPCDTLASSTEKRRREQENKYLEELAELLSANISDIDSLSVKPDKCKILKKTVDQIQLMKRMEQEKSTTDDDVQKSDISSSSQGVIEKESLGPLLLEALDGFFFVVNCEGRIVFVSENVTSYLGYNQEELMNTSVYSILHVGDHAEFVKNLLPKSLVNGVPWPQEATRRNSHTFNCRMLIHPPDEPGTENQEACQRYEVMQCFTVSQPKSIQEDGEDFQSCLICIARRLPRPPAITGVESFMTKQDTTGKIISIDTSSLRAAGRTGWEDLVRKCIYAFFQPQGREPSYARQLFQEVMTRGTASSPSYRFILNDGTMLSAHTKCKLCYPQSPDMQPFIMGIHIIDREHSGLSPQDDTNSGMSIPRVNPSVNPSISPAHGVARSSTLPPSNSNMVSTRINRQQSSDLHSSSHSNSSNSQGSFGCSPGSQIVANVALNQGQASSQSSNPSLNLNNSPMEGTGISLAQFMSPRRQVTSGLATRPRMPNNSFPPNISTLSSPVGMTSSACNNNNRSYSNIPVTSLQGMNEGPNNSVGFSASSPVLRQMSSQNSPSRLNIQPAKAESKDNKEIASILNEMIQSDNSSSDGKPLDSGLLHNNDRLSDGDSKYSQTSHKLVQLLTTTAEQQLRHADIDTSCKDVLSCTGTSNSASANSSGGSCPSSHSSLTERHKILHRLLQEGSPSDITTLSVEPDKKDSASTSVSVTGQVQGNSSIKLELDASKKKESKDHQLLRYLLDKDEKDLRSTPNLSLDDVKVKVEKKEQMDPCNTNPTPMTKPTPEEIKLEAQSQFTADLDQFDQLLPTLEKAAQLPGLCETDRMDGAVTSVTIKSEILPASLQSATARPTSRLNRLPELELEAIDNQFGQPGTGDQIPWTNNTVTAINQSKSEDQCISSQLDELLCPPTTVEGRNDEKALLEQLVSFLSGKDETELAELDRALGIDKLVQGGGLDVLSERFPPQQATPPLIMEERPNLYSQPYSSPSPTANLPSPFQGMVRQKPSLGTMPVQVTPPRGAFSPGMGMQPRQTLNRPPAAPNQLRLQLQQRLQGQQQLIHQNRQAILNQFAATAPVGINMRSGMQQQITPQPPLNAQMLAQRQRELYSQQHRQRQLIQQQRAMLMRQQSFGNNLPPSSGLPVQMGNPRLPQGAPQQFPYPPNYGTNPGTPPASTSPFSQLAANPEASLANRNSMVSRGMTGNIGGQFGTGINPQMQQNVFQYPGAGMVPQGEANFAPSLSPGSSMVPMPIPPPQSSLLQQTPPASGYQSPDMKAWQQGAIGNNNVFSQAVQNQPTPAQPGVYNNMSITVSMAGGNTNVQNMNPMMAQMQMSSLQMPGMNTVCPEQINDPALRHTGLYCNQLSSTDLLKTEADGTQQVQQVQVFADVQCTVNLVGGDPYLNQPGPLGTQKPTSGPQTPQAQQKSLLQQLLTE

| Structure (SMILES) | inhibition [1] | inhibition [2] | inhibition [3] | inhibition [4] |
| --- | --- | --- | --- | --- |
| Cc1noc(C)c1CN1C(=O)NC2(CCCCCCC2)C1=O | 0.62% | -10.4% | – | – |
| c1ccc(-n2nnnc2NCCCN2CCOCC2)cc1 | -14.3% | -8.35% | – | – |
| Cc1ccc(Cl)cc1N(Cc1ccc(C(=O)NCc2cccnc2)cc1)S(=O)(=O)c1ccccc1 | 9.61% | -10.9% | – | – |
| CC(=O)Nc1ccc(NC(=O)c2ccc(N(Cc3ccccc3C)S(C)(=O)=O)cc2)cc1 | -0.29% | -7.31% | – | – |
| O=C(N/N=C/c1cc(Br)ccc1O)c1cccc(N2CCCC2=O)c1 | 1.45% | 30.7% (active) | – | – |
| COc1ccc(CN2C(=O)c3cccnc3C2=O)cc1S(=O)(=O)NCc1ccccc1 | 8.01% | -6.65% | – | – |
| O=C(C[n+]1ccccc1)NNc1ccccc1 | 33.2% | 47.4% (active) | – | – |
| CC(=O)c1ccc(N2CCN(C(=O)c3nn(Cc4ccccc4)c(=O)c4ccccc34)CC2)cc1 | 13.9% | -1.19% | – | – |
| CCCC(C(=O)NC(C)(C)C)N(C(=O)c1snc(C(N)=O)c1N)c1ccc2c(c1)OCCO2 (stereo not drawn) | 15.9% | 2.4% | – | – |
| Cc1ccc(-n2c(Cl)c(Cl)nc(Cl)c2=O)cc1 | 45.3% (active) | 17.9% | – | – |
| CCC(C)(C(=O)NC1CCCC1)N(C(=O)CNC(C)=O)c1ccc(C)cc1 (stereo not drawn) | 0.65% | -7.27% | – | – |
| O=C(N/N=C\c1cc(Br)ccc1O)c1ccc(S(=O)(=O)N2CCCCC2)cc1 | 72.3% (active) | 74.8% (active) | – | – |
| O=C1OCCC1Sc1nnc(-c2ccc(Cl)cc2Cl)o1 (stereo not drawn) | 0.88% | 1.16% | – | – |
| Cc1ccc(S(=O)(=O)N2CCOCC2)cc1C(=O)Nc1cc(S(=O)(=O)N2CCCCC2)ccc1O | -2.21% | -4.27% | – | – |
| COc1ccc(CCNC(=O)COc2ccc(N(C)S(=O)(=O)c3ccc(Cl)cc3)cc2)cc1 | 10.9% | 20.2% | – | – |
| CC(=O)N1c2ccc(S(=O)(=O)NCC3CCC(C(=O)Nc4cccc(C)n4)CC3)cc2CC1C (stereo not drawn) | -3.79% | 27.4% | -11.2% | 21.6% |
| CCN1/C(=C/c2ccc3cc(C)cc(C)c3[n+]2CC)Sc2cc(C)ccc21 | 39.4% | 66.3% (active) | 0.74% | 59.3% (active) |
| O=c1[nH]c(=O)n([C@H]2C[C@H](O)[C@@H](CO)O2)cc1F | 60.6% (active) | 31% (active) | 46% | 35.4% (active) |
| CC(=O)N(C)C1=C(N2CCOCC2)C(=O)c2ccccc2C1=O | -0.07% | 35.7% (active) | 14.2% | 21.9% |
| CC(C)CCNC(=O)C(c1ccncc1)N(Cc1cccs1)C(=O)Cn1nnc(-c2ccc(F)cc2)n1 (stereo not drawn) | 66.2% (active) | 54.1% (active) | 46.3% | 52.2% (active) |
| Cn1nc(CC(=O)Nc2ccc(N3CCN(C(=O)OC(C)(C)C)CC3)cc2)c2ccccc2c1=O | 17.6% | 42.2% (active) | – | – |
| CCCCC(=O)NC(c1ccc(N(C)C)cc1)c1ccc2cccnc2c1O (stereo not drawn) | 58.5% (active) | 43.9% (active) | 48% (active) | 55.9% (active) |
| CCOc1ccc(CNC(=O)C2Cc3cc(S(=O)(=O)N4CCCC4)ccc3N2C(C)=O)cc1 (stereo not drawn) | 4.56% | 8.25% | – | – |
| COc1cccc(CNc2ncnc3ccc(-c4c(C)noc4C)cc23)c1 | 36.6% | 1.06% | 19.3% | -7.49% |
| NC(=O)C(C(=O)/C=C/c1ccc(Cl)cc1)=C1SCCS1 | 29.4% | 36.6% (active) | 30.9% | 33.8% (active) |
| CC(C)(C)C(=O)NC(=S)NNC(=O)c1sc2ccccc2c1Cl | 10.1% | 3.67% | -1.3% | -6.4% |
| O=C(NNC1=Nc2cccc3cccc1c23)c1ccccc1Br | 19.4% | 22.2% | 14.2% | 17.2% |
| Cn1c(/C=C/c2ccc(Cl)cc2Cl)c([N+](=O)[O-])c(=O)n(C)c1=O | 62.2% (active) | 51.5% (active) | 47.2% (active) | 56.3% (active) |
